Reference: PubChem BioAssay AID489025 (Southern Research Specialized Biocontainment Screening …, 2010)
Screen size: about 2,300 compounds; about 790 (34%) were called active. This is one part of the list. Entries with a potency or affinity are not part of this list. A number with no mark means an inactive call. No rule for the calls is given here.

Experiment: THP-1 cell cytotoxicity, dose response, cytotoxicity control for non-replicating M. tuberculosis project (AID 489025)
Conditions: THP-1 cell viability; series mostly up to 40 µM; viability: at the top concentration

| Compound | viability [%] |
| --- | --- |
| COc1ccc(CNC(=O)c2cc3cccc(O)c3oc2=N)cc1 | 107 |
| CCOC(=O)COc1ccc2c(=O)c(-c3ccccc3OC)coc2c1 | 114 |
| COC(=O)COc1ccc(-c2nn(C)c(=O)c3ccccc23)cc1 | 86.9 |
| O=C(CNC(=O)c1ccco1)OCc1ccc(C(=O)Oc2ccccc2)cc1 | 106 |
| CCOC(=O)c1ccc(NC2OC(=O)c3ccccc32)cc1 (stereo not drawn) | 110 |
| CCOC(=O)CC(=O)Nc1ccc(C(=O)OCC)cc1 | 88.2 |
| c1ccc(C2=Nc3ccccc3OC2)cc1 | 115 |
| O=C(N/N=C/c1ccccn1)c1cccc(S(=O)(=O)Nc2ccccc2Cl)c1 | 87.6 |
| Cc1ccnc(NC(=O)CCc2c[nH]c3ccccc23)c1 | 74.2 |
| CC(C)c1ccc(/C=N/NC(=O)c2ccccn2)cc1 | 91.5 |
| O=C(CCc1c[nH]c2ccccc12)Nc1ncccc1O | 126 |
| C/C(=N\Nc1ccc(Cl)cc1)c1ccccn1 | 93.5 |
| COc1cc(/C=N/NC(=O)c2ccccn2)ccc1OC(=O)c1cccs1 | 88.8 |
| O=C(N/N=C/c1ccccn1)c1ccccc1 | 70.2 |
| COc1cccc(/C=N/N2C(=O)CSC2=S)c1O | 112 |
| CCCC(C)C(=O)Nc1ccc(Cl)cn1 (stereo not drawn) | 114 |
| O=[N+]([O-])c1ccc(N2CCCCCC2)c2nonc12 | 112 |
| CC1CCCN(CCC(=O)c2ccc(Br)cc2)C1 (stereo not drawn) | 98.7 |
| C/C(=N\Nc1cccc2cccnc12)c1ccccn1 | 79.8 |
| CC(OC(=O)c1ccc2c(=O)n3c(nc2c1)CCCCC3)C(=O)Nc1ccc(Cl)cn1 (stereo not drawn) | 80.8 |
| CCOC(=O)c1cc(-c2csc(COc3ccccc3)n2)on1 | 95.9 |
| COc1cc(Cl)cc(/C=N/NC(N)=O)c1O | 103 |
| Cc1occc1C(=O)N/N=C/c1ccc[nH]1 | 82.8 |
| Cn1cccc1/C=N/NC(=O)c1ccco1 | 102 |
| O=C(N/N=C/c1cn[nH]c1-c1ccccc1)c1ccco1 | 96.9 |

| Compound | viability [%] |
| --- | --- |
| O=C(OCc1ccc([N+](=O)[O-])cc1)c1cc2ccccc2oc1=O | 96.3 |
| Cc1cccc(NC(=O)c2cc3ccccc3oc2=O)c1 | 87.6 |
| COc1ccccc1/C=C/C=N/NC(=O)c1ccncc1 | 75.8 |
| Cc1cc(C)n(-c2ccc(C(=O)OCC(=O)Nc3cc(Cl)ccc3[N+](=O)[O-])cc2)n1 | 104 |
| COc1ccc(OC(=O)C2CC(=O)N(c3ccc(C)cc3)C2)cc1 (stereo not drawn) | 108 |
| O=C(COC(=O)c1cccs1)NCCC1=CCCCC1 | 96.1 |
| CCCCN(C)C(=O)c1cc2cc3ccc(OC)cc3nc2s1 | 85.8 |
| CN(CC(=O)Nc1ccc(C#N)cc1)Cc1ccc(Cl)c(Cl)c1 | 102 |
| Cc1ccnc(NC(=O)COc2ccc3c(c2)CCC3)c1 | 107 |
| Cc1cccnc1NC(=O)COc1ccc2oc3c(c2c1)CCCC3 | 79.2 |
| O=C(O)COc1ccc2occ(C(=O)c3ccccc3)c2c1 | 118 |
| O=C(N/N=C/c1ccc([N+](=O)[O-])s1)c1ccncc1 | 102 |
| CC(=O)N1N=C(c2ccccc2)OC1c1ccc([N+](=O)[O-])s1 (stereo not drawn) | 99.8 |
| Cc1onc(-c2ccccc2)c1C(=O)Nc1nnc(COc2ccc(Cl)cc2)s1 | 102 |
| O=C(N/N=C\c1ccco1)c1cncc(Br)c1 | 108 |
| CC(/C=C/c1ccco1)=N/NC(=O)c1ccc(C)nc1 | 94.9 |
| CNC(=S)N1CCN(c2c(F)cc3c(=O)c(C(=O)O)cn(C4CC4)c3c2OC)CC1C (stereo not drawn) | 110 |
| O=C(Oc1ccc(F)cc1)c1ccc2c(=O)n3c(nc2c1)CCC3 | 106 |
| CCN(CC)C(=O)c1sc2nc(-c3ccccc3)ccc2c1N | 72.4 |
| O=C(Nc1ccc(Br)cc1)c1cc([N+](=O)[O-])cc([N+](=O)[O-])c1 | 92 |
| Cc1ccc(C(=O)CCNc2ccc(F)c(Cl)c2)o1 | 116 |
| CCCCSc1nnc(-c2ccc(C)cc2)o1 | 108 |
| CC1=NN(c2ccc(C(=O)O)cc2)C(=O)/C1=C\c1ccc(OC(=O)c2cccs2)cc1 | 112 |
| Cc1ccc(/C=N/NC(=O)c2ccncc2)s1 | 114 |
| CCC(=O)N/N=C/c1ccc(-c2ccc(Cl)cc2)o1 | 103 |

| Compound | viability [%] |
| --- | --- |
| COc1ccc(C(=O)COC(=O)c2ccc([N+](=O)[O-])s2)cc1OC | 98.1 |
| Cc1ccc(C(=O)N/N=C\c2ccc[nH]2)cn1 | 97.8 |
| O=C(N/N=C/c1cccs1)c1cncc(Br)c1 | 101 |
| O=C(N/N=C/c1ccc(Br)s1)c1ccncc1 | 112 |
| Cc1ccc(NC(=O)CC2SC3=NCCCN3C2=O)c(C)c1 (stereo not drawn) | 86.8 |
| CCC1CCC(c2nnc(-c3ccc([N+](=O)[O-])cc3)o2)CC1 (stereo not drawn) | 110 |
| Nc1ccc(Br)c2cccnc12 | 110 |
| CCC(C)n1c(=S)[nH]c2ccccc2c1=O (stereo not drawn) | 90.4 |
| O=C(N/N=C/c1ccc(Br)s1)c1cccnc1 | 112 |
| CC(C)(C)OC(=O)N/N=C\c1ccc([N+](=O)[O-])s1 | 113 |
| COc1cc(/C=C2/C(=O)NN(c3cccc(F)c3)C2=O)ccc1OC(=O)c1ccco1 | 111 |
| CCOc1ccc(Nc2ccc([N+](=O)[O-])c3nonc23)cc1 | 83.1 |
| CS/C(Nc1cc(Cl)ccc1Cl)=C(/C#N)C(=O)c1ccco1 | 72.6 |
| Cc1ccc(NC(=O)C(=O)NNC(=O)c2ccccc2C)cc1Cl | 86.4 |
| CCOC(=O)N1CCN(c2cc(C)c([N+](=O)[O-])cc2F)CC1 | 92.8 |
| Cc1ccc(CN2CC(C(=O)OCc3ccccc3Cl)CC2=O)cc1 (stereo not drawn) | 121 |
| Cc1cccc(C)c1NC(=O)c1sc(N)nc1-c1ccccc1 | 100 |
| Cc1ccc(NC(=O)c2noc(C(C)C)c2[N+](=O)[O-])cc1 | 99.2 |
| Cc1ccc2cc(/C=N/NC(=O)[C@H](C)NC(=O)OC(C)(C)C)c(Cl)nc2c1 | 84.4 |
| O=C(N/N=C/c1cccc(F)c1)c1c(O)c2ccccc2[nH]c1=O | 80.8 |
| CC(=O)Oc1ccc(/C=C2\N=C(C3CCCCC3)OC2=O)cc1 | 106 |
| COc1cc(N=c2ssnc2Cl)cc(OC)c1OC | 85.6 |
| O=C(CCSc1nnc(-c2ccncc2)o1)Nc1cccc(Cl)c1 | 82.2 |
| CCn1ccc(C(=O)Nc2cccc(Cl)c2)n1 | 99.6 |
| CCN1CCN(Cc2cc(C(C)(C)C)c(O)c(C(C)(C)C)c2)CC1 | 107 |

| Compound | viability [%] |
| --- | --- |
| CCCCOC(=O)Cn1c(-c2ccccc2)nc2ccccc2c1=O | 107 |
| CC(=O)Nc1cccc(-c2nc3ccccc3c(=O)o2)c1 | 93 |
| O=C(Nc1ccccn1)c1ccc(C(=O)c2ccccc2)cc1 | 86.9 |
| O=C(Nc1cccnc1)c1ccc(-c2ccc(Cl)cc2)o1 | 78 |
| CCCOC(=O)c1ccc(NC(=O)c2ccc(Br)o2)cc1 | 70.8 |
| CC(C)(C)c1ccc(OCCC(=O)OCC(=O)NC2CC2)cc1 | 97.6 |
| O=C(NC1CCOc2ccccc21)c1ccc(Cl)nc1 (stereo not drawn) | 104 |
| Cc1ccccc1-n1nnc2c(=O)oc3ccccc3c21 | 117 |
| NC(=O)C1CCN(C2CC(=O)NC2=O)CC1 (stereo not drawn) | 125 |
| O=C(c1cc2ccccc2o1)c1nc2c(n1O)CCCCC2 | 101 |
| O=C(Nc1ncc(Cc2ccccc2)s1)C1=NCCN1 | 101 |
| CCOC(=O)Cc1ccc(NCc2ccc(Cl)cc2)cc1 | 82.2 |
| CCOC(=O)c1c(C)nc2c3ccccc3ccn12 | 113 |
| CCOC(=O)C1(O)CC(C)=NN1C(=O)c1cccc(Br)c1 (stereo not drawn) | 88.5 |
| CCOC(=O)Cc1cc(=O)n2[nH]cc(-c3ccc(Cl)cc3)c2n1 | 87.2 |
| O=C1CC(N2CCN(c3ccccc3)CC2)C(=O)N1CCc1ccccc1 (stereo not drawn) | 97.6 |
| CCOc1ccc(NC(=O)COC(=O)C2(C)CC2(Cl)Cl)c([N+](=O)[O-])c1 (stereo not drawn) | 94.1 |
| Cc1ccc(Sc2ncccc2N)cc1 | 104 |
| Cc1ccc2oc(=O)c3cc(C(=O)NCCCN4CCCCCC4)sc3c2c1 | 80.9 |
| O=C(NCCCN1CCOCC1)c1ccc(CSc2ccc(Cl)cc2)cc1 | 71.3 |
| CC(=O)N1CCC(=NNC(=O)c2cccs2)CC1 | 112 |
| Cc1cccc(CSc2nnc(-c3ccco3)o2)c1 | 94.8 |
| C#CCSc1nnc(-c2ccc(O)cc2)o1 | 112 |
| C#CCSc1nnc(-c2ccc([N+](=O)[O-])cc2)o1 | 92.9 |
| CCOc1ccc(CC(=O)N2N=C(C)CC2(O)C(F)(F)F)cc1 (stereo not drawn) | 103 |

| Compound | viability [%] |
| --- | --- |
| O=C(CNC1CCCC1)Nc1ccc(N2CCCCCC2)cc1 | 91.9 |
| COc1cc(N=c2ssnc2Cl)cc(OC)c1 | 117 |
| N#Cc1ccc(N=c2ssnc2Cl)cc1 | 112 |
| CC(=O)Nc1ccc(NC(=O)[C@@H]2CCCC[C@@H]2C(=O)O)cc1 | 85.2 |
| CC(C)N=C1SC(CC(=O)Nc2ccccc2)C(=O)N1C(C)C (stereo not drawn) | 85.1 |
| CC(C)(C)c1ccc(C(=O)N2CCCC2)s1 | 90.3 |
| CC1(C)OC(c2ccccc2)=C/C(=C\C=N\NC(=O)c2ccncc2)O1 | 75.6 |
| Cc1ccc(NC(=O)CCSc2nnc(-c3ccco3)o2)cc1 | 104 |
| O=C1/C(=C/c2ccco2)CCC1C1CCCC1 (stereo not drawn) | 98 |
| COc1ccc(CC(=O)Nc2nccs2)cc1OC | 105 |
| N/C(=N\OC(=O)c1cccc2ccccc12)c1cccnc1 | 121 |
| O=C(Oc1ccc(/C=N/O)cc1)c1ccccc1Cl | 115 |
| N/N=C(/Cc1nc2ccccc2[nH]1)c1ccc([N+](=O)[O-])cc1 | 104 |
| O=C(Nc1nc2ccccc2[nH]1)c1cccc([N+](=O)[O-])c1 | 106 |
| Cc1ccc(-c2nnc(Cc3ccc([N+](=O)[O-])cc3)o2)cc1 | 95.5 |
| O=[N+]([O-])c1ccc2nc(SCc3cn4ccccc4n3)[nH]c2c1 | 123 |
| Cc1ccc2cc3c(nc2c1)OCC3 | 108 |
| Fc1ccc(N2CCN(Cc3nnc(-c4ccccc4)o3)CC2)cc1 | 105 |
| O=C1CCCCC1Sc1nnc(-c2ccc3c(c2)OCO3)o1 (stereo not drawn) | 107 |
| O=C(COC(=O)c1ccccc1Cl)NCCC1=CCCCC1 | 93.1 |
| Cc1ccc2c(C)ccc(O)c2n1 | 123 |
| CN1C(=O)CC(N2CCC(c3nc4ccccc4s3)CC2)C1=O (stereo not drawn) | 97.2 |
| FC(F)(F)c1ccc(NCCc2ccccc2)nc1 | 98 |
